TGFb SMAD3 inh = blocks TGF-b signaling. 410,000 tested, 1.2% active. HepG2 CAGA-GFP TGF-b/SMAD3 reporter, GFP fluorescence, 18 h; TGF-beta stimulated, 500 pg/mL final. Potency, µM (top dose mostly 46.1 µM), hits mostly inhibitors; further: nearly all actives have a fitted effect of over 65% in size
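Cell-based qHTS in HEPG2 carrying a CAGA-GFP Smad reporter; compounds added before 500 pg/mL final TGF-beta, 18 h incubation at 37 degrees C, GFP fluorescence quantified per cell by imaging cytometry.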
Nrf2 inh = inhibitors of Nrf2 signaling; A549 ARE-Fluc reporter, luciferase luminescence, 18-24 h; Potency, µM (highest dose often 46 µM), most hits filed as inhibitors; 360,000 tested, 2.1% active; AID 504444; further: nearly all actives have a fitted effect of over 60% in size
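Cells were seeded and rested 2 h, then exposed to compounds for 18-24 h. CellTiter-Fluor was read first as a viability measure. BugLite was added 15 min before the final luminescent read of ARE-luciferase activity in A549 cells.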
HepG2 tox = HepG2 cytotoxicity, counter-screen for TGF-b inhibitors. Potency, µM (top dose mostly 46.1 µM), actives largely listed as cytotoxic. 410,000 tested, 0.76% active. HepG2 CAGA-GFP viability, ATP luminescence, 18 h. AID 588856
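HepG2 CAGA-GFP cells (1000/well, DMEM with 1% FBS) received compound, then TGF-beta at 500 pg/mL final, and were incubated 18 hours at 37 degrees C. Viability was read by CellTiter-Glo luminescence. Media-only wells were set as complete cell-killing and DMSO as no toxicity.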
Nrf2 activator = activates Nrf2 signaling; AREc32 ARE-luciferase reporter (MCF7-derived line), luminescence, 24 h; Potency, µM (doses to about 46.1 µM), most hits filed as activators; 410,000 tested, 0.31% active; further: nearly all actives have a fitted effect of over 65% in size
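For detection, Steady-Glo was added and plates sat 30 min at RT; before that, AREc32_Fluc cells grown overnight in OPTI-MEM/5% FBS had been treated with 23 nL compound for 24 hr at 37 deg C.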
A549 viability = kills or reduces viability of A549 cells in Nrf2 counter-screen | A549 ARE-Fluc cells, CellTiter-Fluor viability, 18-24 h | 390,000 tested, 0.16% active | AID 504648 | Potency, µM (highest dose often 46 µM), hits mostly inhibitors
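A549 ARE_Fluc cells in 5% FBS OPTI-MEM were exposed to compounds in concentration-response for 18-24 h at 37 deg C. Viability was read by CellTiter-Fluor fluorescence (Ex 405/Em 525) after 30 min, before the luciferase read.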
Each line names hits and unclear results; the compound was inactive in the other large screens; ! = not active in a repeat. Hits are enriched below; roughly 3.6% of the tested compounds scored in any of these assays. The call rests on the fitted dose curve; in most records, active means well fitted curve in the direction sought with a large enough effect; inconclusive means small, poorly fitted or top-dose-only effect, or another doubt; inactive means no such curve, though single readings can be large; an effect the other way counts as inactive or inconclusive.

CN(CCCNC(=O)c1cc2c(Cl)nc3ccccc3c2s1)Cc1ccccc1	TGFb SMAD3 inh inconclusive, Nrf2 inh inconclusive, HepG2 tox 16µM!, A549 viability inconclusive
Cn1c(N=Nc2ccccc2)nc2ccccc21	Nrf2 inh inconclusive, HepG2 tox 7.1µM, Nrf2 activator inconclusive, A549 viability inconclusive
N#C/C(=C(/O)COc1ccccc1)c1nc2ccccc2s1	TGFb SMAD3 inh inconclusive, Nrf2 inh inconclusive
CC1(C(=O)NCc2cccc(Cl)c2)Cc2c(-c3ccccc3)ccnc2O1 (stereo unspecified)	none (no result: Nrf2 inh, A549 viability)
O=C(Nc1ccc(CN2CCOCC2)cc1)c1ccc(-c2ccc(Br)cc2)o1	TGFb SMAD3 inh inconclusive, Nrf2 inh inconclusive, HepG2 tox 10µM
CCN1CCN(CCCNC(=O)c2cc3c(=O)n(CC)c4ccccc4c3s2)CC1	TGFb SMAD3 inh inconclusive
Cn1nc(-c2ccc(C(=O)N3CCN(CCO)CC3)cc2)c2ccccc2c1=O	none
COc1ccc(/C=C2\SC(=S)N(CCC(=O)NCCCN3CCOCC3)C2=O)cc1	Nrf2 inh inconclusive, A549 viability 12µM
COc1ccc2c(C)c(CC(=O)N3CCN(C(=O)C4COc5ccccc5O4)CC3)c(=O)oc2c1 (stereo unspecified)	Nrf2 inh 23µM
COc1ccccc1NC(=O)CCS(=O)(=O)c1ccc2c(c1)oc(=O)n2C	none
O=C(Cn1sc2ccccc2c1=O)Nc1ccc(F)cc1	TGFb SMAD3 inh 18µM, HepG2 tox 22µM (no result: Nrf2 inh, A549 viability)
CCCN(CCC)c1ccc(/C=C/c2sc3ccccc3[n+]2CCCCI)cc1	TGFb SMAD3 inh 6.3µM, HepG2 tox 14µM (no result: Nrf2 inh, Nrf2 activator, A549 viability)
O=C(CCN1CCN(c2ccccc2F)CC1)c1ccc(Br)cc1	TGFb SMAD3 inh inconclusive, HepG2 tox 15.8µM, Nrf2 activator inconclusive
CC(C)(C)c1ccc(CC(=O)N2CCC2(C)C(=O)NS(=O)(=O)c2ccccc2C(F)(F)F)cc1 (stereo unspecified)	none (no result: Nrf2 inh, A549 viability)
O=C(NCCCN1CCN(c2ccccc2)CC1)c1cc2c(s1)-c1ccccc1OC2	TGFb SMAD3 inh inconclusive, HepG2 tox 14µM
CN(Cc1ccccn1)C(=O)c1cc(COc2ccc(F)c(F)c2)on1	none (no result: Nrf2 inh, A549 viability)
NCC12CC3CC(C1)CC(c1ccc(Br)cc1)(C3)C2	TGFb SMAD3 inh inconclusive, HepG2 tox 13µM
Oc1ccccc1-c1nc2c3ccccc3c3ccccc3c2[nH]1	TGFb SMAD3 inh 16µM
CCCCCOc1ccc(C(=O)CCN2CCOCC2)cc1	TGFb SMAD3 inh inconclusive, Nrf2 inh inconclusive, Nrf2 activator 20µM
O=S(=O)(c1ccccc1)c1nnn2c1nc(NC1CCN(Cc3ccccc3)CC1)c1cc(Cl)ccc12	Nrf2 inh 6.5µM, A549 viability inconclusive
O=C1/C(=C/c2ccco2)CCC1C1CCCC1 (stereo unspecified)	none
Cc1ccc(C2C(C#N)=C(N)Oc3n[nH]c(-c4cccs4)c32)cc1 (stereo unspecified)	TGFb SMAD3 inh inconclusive
CCN(CC)C(=O)COc1coc(CN2CCN(c3ccc(F)cc3)CC2)cc1=O	none
Cc1cc(NC(=O)CCCn2c(C)c3cnn(-c4ccccc4)c(=O)c3c2C)ccc1Br	TGFb SMAD3 inh 7.08µM
Cc1nc(NCCc2cnc[nH]2)c2oc3ccccc3c2n1	none
CCc1ccccc1NC(=O)CSc1ncc2c(n1)-c1cc(Cl)ccc1N(Cc1ccccc1)S2(=O)=O	TGFb SMAD3 inh inconclusive, Nrf2 inh inconclusive
CC(Sc1nnc(-c2ccc(Cl)cc2Cl)n1Cc1ccccc1)C(=O)Nc1nccs1 (stereo unspecified)	TGFb SMAD3 inh inconclusive, Nrf2 inh inconclusive
CCOC(=O)CN(Cc1ccccc1)C(C(=O)NC1CCCCC1)c1ccccc1 (stereo unspecified)	TGFb SMAD3 inh inconclusive, Nrf2 inh 4.61µM, A549 viability 11.6µM
Cc1ccnc2c(O)cccc12	TGFb SMAD3 inh 3.5µM, HepG2 tox 4µM (no result: Nrf2 inh, Nrf2 activator, A549 viability)
Cc1c(C(=O)NCCN(C)C)n(C)c(=O)c2ccccc12	none (no result: Nrf2 inh, A549 viability)
CCOCCCNC(=O)/C(C#N)=C/c1ccc(Cl)c([N+](=O)[O-])c1	TGFb SMAD3 inh inconclusive
CCC(C)Oc1ccc(C(=O)Nc2ccc(CN3CCOCC3)cc2)cc1 (stereo unspecified)	Nrf2 inh 23.1µM
CC(=O)Nc1ccc(NC(=S)NC(=O)C2CC2)cc1	Nrf2 inh inconclusive
C=C1[C@@H](O)CN(Cc2ccc(OC)cc2)S1(=O)=O	TGFb SMAD3 inh inconclusive (no result: Nrf2 inh, Nrf2 activator, A549 viability)
CCN(CCCNC(=O)c1cc2c(Cl)nc3ccccc3c2s1)Cc1ccccc1	Nrf2 inh inconclusive
CCOC(=O)c1ccc(NC(=O)c2cnc(N3CCCC3)nc2C)cc1	none (no result: Nrf2 inh)
CSc1ccc2c(c1)C(N1CCN(C)CC1)Cc1ccccc1S2 (stereo unspecified)	TGFb SMAD3 inh inconclusive, Nrf2 inh inconclusive, HepG2 tox 11.2µM
CC1(c2nnc(-c3ccncc3)o2)CC(c2ccc([N+](=O)[O-])cc2)=NO1 (stereo unspecified)	Nrf2 inh 12µM
COc1ccc(C(=O)NCc2cccc(Cl)c2)cc1S(=O)(=O)N1CCOCC1	none
Cc1cc(C(=O)NC2CCCc3c2cnn3-c2ccc(C(C)(C)C)cc2)nn1C (stereo unspecified)	TGFb SMAD3 inh inconclusive, Nrf2 inh 2.6µM
CC[C@]12c3[nH]c4ccc(Cl)cc4c3CCN1C(=O)[C@@H](CC(=O)NCCN1CCOCC1)C[C@@H]2C(=O)N1CCN(C(=O)c2ccco2)CC1	none
NC(N)=NS(=O)(=O)c1ccc(N/C=C/C(=O)c2ccc(Cl)c(Cl)c2)cc1	Nrf2 inh inconclusive
Cc1cccc(NC(=O)Nc2ccc([N+](=O)[O-])cc2)n1	none
CC1CCN(C(=O)Cn2cnc3c(cnn3C(C)(C)C)c2=O)CC1	Nrf2 inh inconclusive
CC(=O)Nc1ccc(SCC(=O)c2cc(C)n(-c3ccccc3F)c2C)cc1	Nrf2 inh inconclusive
CC(=O)c1ccc(N2CCN(C(=O)C3CCCN(S(=O)(=O)c4ccc(Br)s4)C3)CC2)cc1 (stereo unspecified)	Nrf2 inh 16.4µM
C[C@H](NC(=O)[C@H](Cc1ccccc1)NC(=O)c1cc2cc(Cl)ccc2n1C)C(=O)O	none
Cc1cc(NCCCCCCCNc2cc(C)nc3cc([N+](=O)[O-])ccc23)c2ccc([N+](=O)[O-])cc2n1	TGFb SMAD3 inh 8.9µM, Nrf2 inh inconclusive
CC1(O)N(Cc2ccccc2)C(=O)OC12CCCCC2 (stereo unspecified)	Nrf2 inh inconclusive
S=C(NCCCc1cnc[nH]1)NCCCN(CCc1ccc(Cl)cc1)c1ccc(Br)cn1	TGFb SMAD3 inh inconclusive, HepG2 tox 10µM (no result: Nrf2 activator)
CCN1C(=O)c2cccc3c(S(=O)(=O)N(C(C)=O)c4ccc(OC(C)=O)cc4)ccc1c23	Nrf2 inh 26µM
Clc1ccc(CSc2nnc(Cn3cnc4ccccc43)o2)cc1	Nrf2 inh 8.2µM
CCOC(=O)c1nn(-c2ccccc2)cc1O	none
COc1ccc(/C=N/NC(=O)c2ccc(N(C)S(=O)(=O)c3ccccc3)cc2)cc1	Nrf2 inh 26µM
Clc1cccc(OCc2nc(-c3ccncc3)n[nH]2)c1	Nrf2 inh 21µM
O=[N+]([O-])c1ccccc1CN1CCN(S(=O)(=O)c2ccccc2)CC1	Nrf2 inh 16µM
O=C(Cn1nc(N2CCN(c3ccccc3)CC2)ccc1=O)Nc1ccc(F)cc1F	none
O=C(NCCCCc1ccccc1)C12CN(Cc3ccccc3)CC1C(c1cccc([N+](=O)[O-])c1)=NO2 (stereo unspecified)	none
S=C1NC2=C(CCC/C2=C\c2ccc(Cl)cc2)C(c2ccc(Cl)cc2)N1 (stereo unspecified)	TGFb SMAD3 inh 18µM
